Test results from PubChem BioAssay (NCATS).
Records with an inconclusive call do not appear. The source made the active and inactive calls. Calls come from the whole dose curve; as a rule, active = well fitted curve in the direction sought with a large enough effect; inconclusive = small, poorly fitted or top-dose-only effect, or another doubt; inactive = no such curve, though single readings can be large; an effect the other way counts as inactive or inconclusive.

Legend:
[1] = qHTS for Inhibitors of Plasmodium falciparum (DD2) proliferation (AID 504314);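 note: parasite DNA measured by SYBR Green fluorescence after red cell lysis; plate controls were DMSO vehicle for no effect and artemisinin wells for full effect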
In short: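 Infected RBCs, 0.3% parasitemia, 2.5% Hct; compound 72 h, 37C/5% CO2; lyse + SYBR Green I, RT overnight, dark; read ex485/em535; normalize to DMSO and artemisinin 0.29 uM.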

[2] = qHTS for Inhibitors of Plasmodium falciparum (GB4) proliferation (AID 504315); note: nearly all actives have a fitted effect of over 50% in size; note: potency is the fitted concentration of half-maximal effect
In short: (§1)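 Erythrocytes infected with P. falciparum line (0.3% parasitemia, 2.5% hematocrit final) incubated with compounds 72 h at 37 °C, 5% CO2; SYBR Green lysis buffer added, fluorescence read next day. Normalized to 0.29 uM artemisinin and DMSO.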

[3] = qHTS for Inhibitors of Plasmodium falciparum (HB3) proliferation (AID 504318);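 note: 0% = DMSO vehicle and -100% = artemisinin control; nearly all actives have a fitted effect of over 60% in size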
In short: as §1

[4] = qHTS for Inhibitors of Plasmodium falciparum (CP250) proliferation (AID 504320);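 note: plate controls were DMSO vehicle for no effect and 0.29 µM artemisinin control for full effect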
In short: as §1

[5] = qHTS for Inhibitors of Plasmodium falciparum (7G8) proliferation (AID 504316); note: nearly all actives have a fitted effect of over 65% in size; note: potency is the fitted concentration of half-maximal effect
In short: as §1

[6] = target: Cytochrome P450 2C9 (Homo sapiens) (UniProt P11712); experiment: qHTS Assay for Inhibitors and Substrates of Cytochrome P450 2C9 (AID 883); note: % is set by controls: 0 for no effect and ±100 for the full control effect; nearly all actives have a fitted effect of over 60% in size
Cytochrome P450 2C9 (Homo sapiens), sequence (P11712 whole entry, looked up): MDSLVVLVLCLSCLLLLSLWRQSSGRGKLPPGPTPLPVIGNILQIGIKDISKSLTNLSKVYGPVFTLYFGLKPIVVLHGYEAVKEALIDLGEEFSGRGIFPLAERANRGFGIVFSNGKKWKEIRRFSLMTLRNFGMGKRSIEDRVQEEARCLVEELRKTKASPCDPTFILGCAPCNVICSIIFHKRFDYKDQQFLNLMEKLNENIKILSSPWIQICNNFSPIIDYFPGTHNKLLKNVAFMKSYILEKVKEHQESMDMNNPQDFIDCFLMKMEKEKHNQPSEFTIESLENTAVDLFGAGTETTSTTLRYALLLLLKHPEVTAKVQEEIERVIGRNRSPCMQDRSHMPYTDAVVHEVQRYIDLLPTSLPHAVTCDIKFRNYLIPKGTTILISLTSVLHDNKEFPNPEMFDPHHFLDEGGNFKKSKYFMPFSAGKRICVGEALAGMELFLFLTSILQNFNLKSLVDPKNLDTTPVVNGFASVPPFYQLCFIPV
In short: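 Inhibition of CYP2C9 is scored as loss of luminescence, with 57uM sulphaphenazole defining 100% inhibition. Substrate Luciferin-H is used at 100uM, equal to its KM; enzyme at 10nM in 25mM KPO4, 60 min at 37C with NADPH regeneration.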

[7] = target: Cytochrome P450 3A4 (Homo sapiens) (UniProt P08684); experiment: qHTS Assay for Activators of Cytochrome P450 3A4 (AID 885); note: nearly all actives have a fitted effect of over 65% in size
Cytochrome P450 3A4 (Homo sapiens), sequence (P08684 whole entry, looked up): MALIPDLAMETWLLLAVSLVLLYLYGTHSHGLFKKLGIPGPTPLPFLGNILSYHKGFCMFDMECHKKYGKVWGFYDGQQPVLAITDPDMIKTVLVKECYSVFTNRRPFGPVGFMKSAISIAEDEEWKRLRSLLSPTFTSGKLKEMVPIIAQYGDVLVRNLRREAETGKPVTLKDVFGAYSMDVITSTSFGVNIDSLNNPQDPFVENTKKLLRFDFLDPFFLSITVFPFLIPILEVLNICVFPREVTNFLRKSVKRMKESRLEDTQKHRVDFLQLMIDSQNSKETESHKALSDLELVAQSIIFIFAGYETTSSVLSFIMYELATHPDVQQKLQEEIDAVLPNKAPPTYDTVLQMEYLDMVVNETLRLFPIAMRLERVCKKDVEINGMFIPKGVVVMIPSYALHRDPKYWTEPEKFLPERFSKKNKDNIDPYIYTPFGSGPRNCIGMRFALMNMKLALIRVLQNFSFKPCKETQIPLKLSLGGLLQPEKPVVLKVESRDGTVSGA
In short: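 Signal was normalized against complete inhibition by 57 uM ketoconazole. The reaction used 20nM CYP3A4 with 25uM Luciferin-PPXE, 10-min compound preincubation and a 60-min NADPH-supported step at RT.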

COC(=O)CCC(=O)OC1(C)C(=O)C=C2C=C(C3CC3)N(c3ccccc3)C=C2C1=O (configuration not stated)
inactive: Potency [1] | Potency [2] | Potency [3]

CC#CCN1c2ccccc2[C@]23C[C@@H](C(=O)OC)N(C(=O)OCC)C2=NC(C(=O)OC)=C(C(=O)OC)[C@H]13
inactive: Potency [1] | Potency [2] | Potency [3] | Potency [4]

COC/C=C/C1=CC2=CC(=O)C(C)(OC(=O)c3cnc4ccccc4n3)C(=O)C2=CN1Cc1ccc2c(c1)OCO2 (configuration not stated)
inactive: Potency [1] | Potency [2] | Potency [5] | Potency [4]

C=CCN1c2ccccc2[C@]23C[C@@H](C(=O)OC)N(S(=O)(=O)CCCC)C2=NC(C(=O)OC)=C(C(=O)OC)[C@H]13
inactive: Potency [1] | Potency [2] | Potency [3] | Potency [4]

CCN1C(=O)[C@@H]2[C@H]3[C@H](O)[C@H](O)CC(=NO[C@@H](C)c4cc(-c5c(C)cc(C)cc5C)no4)[C@@H]3CC[C@H]2C1=O
inactive: Potency [1] | Potency [2] | Potency [5] | Potency [4]

COC(=O)C[C@H]1c2ccccc2[C@H]2C(=C[C@@H](C)[C@H]3C(=O)N(O)C(=O)[C@H]32)N1C(=O)OC
inactive: Potency [1] | Potency [2] | Potency [5] | Potency [4]

COC(=O)[C@@H](NC(=O)N1CCc2nc(-c3ccc(OC)cc3C)c3c(c2C1)CO[C@@H](c1ccccc1)C3)C(C)C
active: Potency [2] 1.9 µM | Potency [5] 1.69 µM
inactive: Potency [1] | Potency [4]

CCCCc1nc2c(c3c1C[C@H](C)OC3)CN(S(=O)(=O)c1ccc(Cl)c3nonc13)CC2
inactive: Potency [1] | Potency [2] | Potency [5] | Potency [4]

O=C(NS(=O)(=O)c1ccc(F)cc1)O[C@@H]1C(=O)c2cc(Br)ccc2O[C@H]1c1ccc2c(c1)OCO2
inactive: Potency [1] | Potency [2] | Potency [5] | Potency [4]

COC(=O)CCCC1=CC2=CC(=O)C(C)(OC(=O)c3cccs3)C(=O)C2=CN1CC1CC1 (configuration not stated)
inactive: Potency [1] | Potency [2] | Potency [5] | Potency [4]

COC(=O)C1=C(C(=O)OC)[C@@H]2N(C)c3ccc(OC)cc3[C@@]23C[C@@H](C(=O)OC)N(S(=O)(=O)c2ccc4c(c2)OCCN4C)C3=N1
inactive: Potency [1] | Potency [2] | Potency [5] | Potency [4]

CC(=O)C1=C(C)N(Cc2ccccc2)C(=O)N[C@H]1c1ccco1
inactive: Potency [1] | Potency [2] | Potency [5] | Potency [4]

CCCNC(=O)N1C2=NC(C(=O)OC)=C(C(=O)OC)[C@@H]3Nc4ccccc4[C@]23C[C@H]1C(=O)OC
inactive: Potency [1] | Potency [2] | Potency [3] | Potency [4]

COC(=O)C1=C(C(=O)OC)[C@@H]2N(C)c3ccccc3[C@@]23C[C@@H](C(=O)OC)N(S(=O)(=O)c2ccc(OC)cc2)C3=N1
inactive: Potency [1] | Potency [2] | Potency [4]

CCCCS(=O)(=O)N1C2=NC(C(=O)OC)=C(C(=O)OC)[C@@H]3Nc4ccccc4[C@]23C[C@H]1C(=O)OC
inactive: Potency [1] | Potency [2] | Potency [4]

C=CCNC(=O)N1CCc2nc(COc3ccccc3)c3c(c2C1)CO[C@@H](C)C3
inactive: Potency [1] | Potency [2] | Potency [4]

CCOC(=O)[C@@]1([C@@H](NC(=O)OC)c2cccc(F)c2)CCCC1=O
inactive: Potency [1] | Potency [2] | Potency [3] | Potency [4]

COC(=O)CCC(=O)OC1(C)C(=O)C2=CN(Cc3ccc(OC)cc3)C(c3ccc(OC)cc3)=CC2=C(Br)C1=O (configuration not stated)
inactive: Potency [1] | Potency [2] | Potency [4]

COC/C=C/C1=CC2=CC(=O)C(C)(OC(=O)c3cnc4ccccc4n3)C(=O)C2=CN1c1ccc(OC)cc1 (configuration not stated)
inactive: Potency [1] | Potency [2] | Potency [4]

C[C@@H]1C[C@](C)(C(=O)c2ccc3ccccc3c2)C=C1c1ccc2ccccc2c1
inactive: Potency [1] | Potency [2] | Potency [4]

CCCCS(=O)(=O)N1C2=NC(C(=O)OC)=C(C(=O)OC)[C@@H]3N(C)c4ccccc4[C@]23C[C@H]1C(=O)OC
inactive: Potency [1] | Potency [2] | Potency [4]

CC#CCN1c2ccccc2[C@]23C[C@@H](C(=O)OC)N(C(=O)c4ccc(Br)cc4)C2=NC(C(=O)OC)=C(C(=O)OC)[C@H]13
inactive: Potency [1] | Potency [2] | Potency [3] | Potency [4]

CC(C)CON=C1C[C@@H](O)[C@@H](O)[C@@H]2[C@H]3C(=O)N(C4CCCCC4)C(=O)[C@@H]3CC[C@H]12
inactive: Potency [1] | Potency [2] | Potency [3] | Potency [4]

COC(=O)C1=C(C(=O)OC)[C@@H]2N(C)c3ccccc3[C@@]23C[C@@H](C(=O)OC)N(S(=O)(=O)c2cccs2)C3=N1
inactive: Potency [1] | Potency [2] | Potency [4]

C=CCN1C=C2C(=O)C(C)(OC(=O)c3cnc4ccccc4n3)C(=O)C=C2C=C1/C=C/COC (configuration not stated)
inactive: Potency [1] | Potency [2] | Potency [4]

COC(=O)[C@H]1[C@H](CCc2ccccc2)NC(=O)N(Cc2ccccc2)[C@@H]1C
inactive: Potency [1] | Potency [2] | Potency [4]

Cc1cc2c(c(=O)n1-c1ccccc1)[C@H]1O[C@](c3ccsc3)(Cc3cc(C#N)ccc31)O2
inactive: Potency [1] | Potency [2] | Potency [4]

CC1(OC(=O)CCc2ccccc2)C(=O)C=C2C=C(c3ccc(C#N)cc3)N(CCc3c[nH]c4ccccc34)C=C2C1=O (configuration not stated)
inactive: Potency [1] | Potency [2] | Potency [4]

C[C@@H](c1ccccc1)N1C(=O)[C@@H]2[C@H]3[C@H](O)[C@H](O)CC(=NNC(=O)OCc4ccccc4)[C@@H]3CC[C@H]2C1=O
inactive: Potency [1] | Potency [2] | Potency [4]

CCCCC1=CC2=CC(=O)C(C)(OC(=O)CC)C(=O)C2=CN1c1ccc(OC)cc1 (configuration not stated)
inactive: Potency [1] | Potency [2] | Potency [3] | Potency [4]

C=CCN1c2ccccc2[C@]23C[C@@H](C(=O)OC)N(S(=O)(=O)c4c(C)noc4C)C2=NC(C(=O)OC)=C(C(=O)OC)[C@H]13
inactive: Potency [1] | Potency [2] | Potency [3] | Potency [4]

COC(=O)C1=C(C(=O)OC)[C@@H]2N(C)c3ccccc3[C@@]23C[C@@H](C(=O)OC)N(S(=O)(=O)c2c(C)noc2C)C3=N1
inactive: Potency [1] | Potency [2] | Potency [4]

COc1cccc([C@@H]2Oc3ccc(Br)cc3C(=O)[C@@H]2OC(=O)Nc2ccc(OC(F)F)cc2)c1
inactive: Potency [1] | Potency [2] | Potency [4]

CCCCc1nc2c(c3c1C[C@H](C)OC3)CN(C(=O)NCCCC(=O)OCC)CC2
inactive: Potency [1] | Potency [2] | Potency [4]

CCCCS(=O)(=O)N1C2=NC(C(=O)OC)=C(C(=O)OC)[C@@H]3N(C)c4ccc(OC)cc4[C@]23C[C@H]1C(=O)OC
inactive: Potency [1] | Potency [2] | Potency [4]

CC1(OC(=O)CCc2ccccc2)C(=O)C=C2C=C(c3ccc(C#N)cc3)N(C3CCCC3)C=C2C1=O (configuration not stated)
inactive: Potency [1] | Potency [2] | Potency [4]

C=CCN1c2ccccc2[C@]23C[C@@H](C(=O)OC)N(C(=O)C4CCC4)C2=NC(C(=O)OC)=C(C(=O)OC)[C@H]13
inactive: Potency [1] | Potency [2] | Potency [3] | Potency [4]

COC(=O)CCC(=O)OC1(C)C(=O)C2=CN(Cc3ccco3)C(c3ccc(OC)cc3)=CC2=C(Br)C1=O (configuration not stated)
inactive: Potency [1] | Potency [2] | Potency [4]

CCCCc1nc2c(c3c1C[C@H](C)OC3)CN(C(=O)c1cc(I)ccc1F)CC2
inactive: Potency [1] | Potency [2] | Potency [4]

COC(=O)N1CCc2cc(OC)c(OC)cc2C1Cc1ccc(OC)cc1 (configuration not stated)
inactive: Potency [6] | activity change, positive = activation [7] -32.2% [at 11.4 µM] | Potency [1] | Potency [2] | Potency [3] | Potency [4]

C=CCN1c2ccccc2[C@]23C[C@@H](C(=O)OC)N(S(=O)(=O)c4ccc(C#N)cc4)C2=NC(C(=O)OC)=C(C(=O)OC)[C@H]13
inactive: Potency [1] | Potency [2] | Potency [4]

C=CCN1c2ccccc2[C@]23C[C@@H](C(=O)OC)N(C(=O)c4cc(C)oc4C)C2=NC(C(=O)OC)=C(C(=O)OC)[C@H]13
inactive: Potency [1] | Potency [2] | Potency [4]

C[C@H]1Cc2c(COc3ccccc3)nc3c(c2CO1)CN(C(=O)Cc1cccs1)CC3
inactive: Potency [1] | Potency [2] | Potency [4]

CCN1C(=O)N[C@H](c2ccc(Br)cc2)C(C(=O)OC)=C1C
inactive: Potency [1] | Potency [2] | Potency [3] | Potency [4]

CCOC(=O)N1C2=NC(C(=O)OC)=C(C(=O)OC)[C@@H]3N(C)c4ccc(OC)cc4[C@]23C[C@H]1C(=O)OC
inactive: Potency [1] | Potency [2] | Potency [3] | Potency [4]

C=CCN1C=C2C(=O)C(C)(OC(=O)CCc3ccccc3)C(=O)C=C2C=C1c1ccc(C#N)cc1 (configuration not stated)
inactive: Potency [1] | Potency [2] | Potency [4]

C=CCN1c2ccccc2[C@]23C[C@@H](C(=O)OC)N(S(=O)(=O)c4cccs4)C2=NC(C(=O)OC)=C(C(=O)OC)[C@H]13
inactive: Potency [1] | Potency [2] | Potency [3] | Potency [4]

C/C=C/C1=Cc2ccccc2C(CC(=O)OC)N1C(=O)OC (configuration not stated)
inactive: Potency [1] | Potency [2] | Potency [4]

COC(=O)CCCC1=CC2=C(c3ccccc3)C(=O)C(C)(OC(=O)C3CCCC3)C(=O)C2=CN1CCCOC(C)C (configuration not stated)
inactive: Potency [1] | Potency [2] | Potency [4]

CCOC(=O)CN1C(=O)N[C@@H](c2ccccc2)[C@@H](C(=O)OC)[C@H]1C
inactive: Potency [1] | Potency [2] | Potency [3] | Potency [4]

CC#CCN1c2ccccc2[C@]23CCC(=O)N(CCCOC(C)C)C2=NC(C(=O)OC)=C(C(=O)OC)[C@H]13
inactive: Potency [1] | Potency [2] | Potency [4]

COC(=O)CCC(=O)OC1(C)C(=O)C=C2C=C(C3CC3)N(c3ccc(OC)cc3)C=C2C1=O (configuration not stated)
inactive: Potency [1] | Potency [2] | Potency [4]

COC(=O)[C@H]1[C@@H](C)N(CCc2cc(OC)c(OC)c(OC)c2)C(=O)N[C@H]1c1ccccc1
inactive: Potency [1] | Potency [3] | Potency [4]

COC(=O)CCC(=O)OC1(C)C(=O)C2=CN(c3ccc(OC)cc3)C(c3ccc(OC)cc3)=CC2=C(Br)C1=O (configuration not stated)
inactive: Potency [1] | Potency [3] | Potency [4]

COC(=O)C1=C(C(=O)OC)[C@@H]2N(Cc3ccccc3)c3ccccc3[C@@]23C[C@@H](C(=O)OC)N(S(=O)(=O)c2c(C)noc2C)C3=N1
active: Potency [5] 1.69 µM
inactive: Potency [1]

CC(C)CN1C=C2C(=O)C(C)(OC(=O)CCc3ccccc3)C(=O)C=C2C=C1c1ccc(C#N)cc1 (configuration not stated)
inactive: Potency [1] | Potency [5] | Potency [4]
